Screens from PubChem.
A340 absorber: compound absorbs light at 340 nm | compound absorbance at 340 nm, fold over control | fold change at 10 µM | 65,000 tested, under 10 active;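 active = at 10 µM dose, initial 340 nm absorbance at least 2 fold that of control wells; inactive = change under 2 fold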;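 also: initial absorbance extrapolated from kinetic A340 decline of NADH oxidation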
PMK inhibit: inhibitors of Streptococcus pneumoniae phosphomevalonate kinase. inhibition, % at 10 µM. AID 539. purified PMK, PK/LDH-coupled NADH absorbance 340 nm. actives 0.49% (n = 65,000);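 active = top-ranked compounds by inhibition in the single 10 µM screen, taking a fixed number of the strongest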;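 also: 0% = full reaction with DMSO carrier and 100% = background rate without enzyme reaction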
NADH coupling: inhibition of NAD/NADH coupling enzymes, library profiling. actives 0.02% (n = 65,000). IC50, µM (titrated, usually from 10 µM), for the others: at the top dose inhibition. coupled PK/LDH NADH assays, four targets;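 active = single-dose screening hits from any of four coupled enzyme assays that gave an IC50 when retested across doses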;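 also: the DPM-DC format reads NADH fluorescence rather than 340 nm absorbance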
Fluor 339 460: intrinsic fluorescence of library compounds, ex339/em460 – biochemical, MLSMR library, data from DPM-DC assay, artefact control, profiling panel; fluorescence fold increase at 10 µM; actives 5.5% (n = 65,000); compound autofluorescence, ex339/em460 nm, NADH buffer; active compounds read high; 1 = no-compound wells, NADH background; AID 709;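 active = at 10 µM, mean starting fluorescence two-fold or more over control wells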;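 also: signal is the first read of a kinetic run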
DPM-DC inhibit: inhibitors of Streptococcus pneumoniae diphosphomevalonate decarboxylase; calls only at 10 µM; actives 0.49% (n = 65,000); purified DPM-DC, PK/LDH coupled NADH fluorescence;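 active = the 320 compounds with the highest percent inhibition in the single-dose primary screen, excluding strongly autofluorescent ones, cut at about 32% in these data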;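 also: kinetic rate of NADH fluorescence loss reporting ADP formed by the decarboxylase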
MK inhibit: blocks S. pneumoniae mevalonate kinase; inhibition, % at 10 µM; actives 0.48% (n = 65,000); purified MK, PK/LDH-coupled NADH absorbance 340 nm;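 active = ranked among the strongest by inhibition in the single 10 µM screen, a fixed top-ranked set picked for dose follow-up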
* hit, by the source's call; i = inactive; nt = no result given; + = active, no number; [ ] = another dose, or the depositor's remark. The list is not random: actives were taken first. Their share in the collection is about 6.8%.

SMILES	A340 absorber	PMK inhibit	NADH coupling	Fluor 339 460	DPM-DC inhibit	MK inhibit
CC(=O)Nc1nn(C)c2nc3cc(C)ccc3cc12	1.1	3	9%	2	i	11
COc1ccc2nc(C)c3c(c2c1)OC(C)C3 (centres undefined)	1.1	0	2%	1.7	i	3
CC1(C)CC(=O)C=C(NCC2CCCO2)C1 (centres undefined)	1.1	0	0%	1.1	i	0
COc1ccc(-c2cc(C(F)(F)F)nc(NC3CCCC3)n2)cc1OC	1.1	0	2%	1.6	i	6
CCCC(=O)Nc1ccc(-c2nc3cc(C)c(C)cc3o2)cc1	1	7	7%	3.8*	nt	6
O=c1c2ccccc2sn1-c1ccc(S(=O)(=O)N2CCCCC2)cc1	1	10	11%	1	+	10
NS(=O)(=O)c1ccc(CCNC(=O)COC(=O)C2CCCN2C(=O)c2cccs2)cc1 (centres undefined)	1	16	5%	1	i	0
COc1ccc(C(C)=O)cc1COC(=O)c1cccc(N(C)C)c1	0.98	11	7%	2.1*	i	2
c1nc(NC2CCCC2)c2[nH]cnc2n1	1	0	4%	1.3	i	5
N#Cc1nc(COc2ccc(-c3ccccc3)cc2)oc1NCCCN1CCOCC1	1	0	2%	1.1	i	7
Cc1nc(-c2cnn(-c3ccccc3)c2)c2cc(C)oc2n1	1	4	2%	2.7*	+[fluoresces]	0
CNc1nnc(-c2cccc(N(C)C)c2)s1	1	0	3%	2.9*	i	4
CCCOC(=O)CC1C(=O)NCCN1Cc1ccccc1C (centres undefined)	1	14	7%	1.1	i	7
O=C(NC1CCS(=O)(=O)C1)OC1CCCCC1 (centres undefined)	1	13	3%	1.1	i	15
CCCn1nnc(NC(=O)COc2ccc(C3CCCCC3)cc2)n1	1	6	4%	1.1	i	6
CC1(C)CC(NC(=O)c2coc(=O)c(Br)c2)CC(C)(C)N1	1.2	7	14%	2.1*	i	13
COC(=O)c1[nH]c2cccc(OC)c2c1NC(=O)CCN1CC(C)CC(C)C1 (centres undefined)	1.1	9	13%	2.7*	i	9
Cc1nn(C)cc1CN(C)C(=O)c1cc2nc(-c3ccco3)cc(C(F)(F)F)n2n1	1.1	0	8%	2.7*	i	3
N#Cc1ccccc1OCC(=O)Nc1c(C(=O)C2CC2)oc2ccccc12	1	17	10%	2.6*	i	0
Cc1ccc(C2/C(=C(\O)c3c(C)nc4ccccn34)C(=O)C(=O)N2CCCN2CCOCC2)o1 (centres undefined)	1	13	8%	1.1	i	10
COc1ccc(N2CCN(c3ccc(NC(=O)C4CCCCC4)cc3C#N)CC2)cc1	1	8	5%	2.2*	i	1
CCN(CC)S(=O)(=O)c1ccc2c(c1)nc(SCc1nc3ccsc3c(=O)[nH]1)n2CC	1.1	7	2%	1.1	i	0
COc1cc(C(=O)N2CCC(c3nc(-c4cccnc4)no3)CC2)cc(OC)c1OC	0.99	6	1%	1.1	i	0
CC(=O)Nc1nonc1NC(=O)CSc1nc2ccccc2o1	0.99	14	5%	1	i	0
CC1CCCN(c2oc(-c3cccc4ccccc34)nc2C#N)C1 (centres undefined)	1.1	0	2%	3.8*	nt	4
SMILES	A340 absorber	PMK inhibit	NADH coupling	Fluor 339 460	DPM-DC inhibit	MK inhibit
CCn1c(COc2ccc3c(c2)CCCC3)nnc1SCC(=O)Nc1nccs1	1.1	8	11%	1.1	i	10
CN(C(=O)c1cccc(C#N)c1)c1nnc(C2CCOC2)s1 (centres undefined)	1	21	7%	1	i	0
COc1ccc2[nH]c(=O)c(CN(CC3CCCO3)C(=O)Nc3ccc(F)cc3)cc2c1 (centres undefined)	1	4	4%	2.3*	i	9
O=c1[nH]c2cc(Cl)cc(Cl)c2[nH]c1=O	1	12	13%	2.5*	i	8
O=C(CCn1nnc2ccccc21)N1CCC(O)(c2cccc(F)c2)CC1	1.1	0	2%	1.1	i	6
CCCOc1ccc(N2CC(C(=O)NC(C)C)CC2=O)cc1 (centres undefined)	1	16	6%	1	i	2
CCOC(=O)c1c(C)oc2ccc(O)c(CN(C)C)c12	0.99	11	3%	1	i	1
COc1cc(-c2nc3cnccn3c2Nc2ccccc2)ccc1O	1.1	2	3%	2.1*	nt	3
Cc1ccc(-c2nc3cc(N)ccc3o2)c(C)c1	1	0	3%	4*	nt	6
O=c1[nH]c2cc3c(cc2cc1C(c1nnnn1C1CCCCC1)N1CCSCC1)OCCO3 (centres undefined)	1	17	3%	2.4*	i	0
O=C1c2ccccc2S(=O)(=O)N1CCOc1ccc(F)cc1	1	9	3%	1	i	0
C=C(C)Cn1c(CCCNC(=O)CCC)nc2ccccc21	1	2	3%	1.1	i	7
COc1ccc(CC(=O)OCC(=O)NC(=O)NC2CCCCC2)cc1	1	17	5%	1.1	i	7
COC(=O)CSc1nnc2c3c4c(sc3nc(-n3nc(C)cc3C)n12)COC(C)(C)C4	1.1	0	7%	2.7*	i	12
CCOC(=O)c1ccc(NC(=O)CN2C(=O)CSC2=O)cc1	1	15	10%	1.1	i	7
Cc1cc(N)n2nc(-c3ccccc3)cc2n1	1	9	5%	1.6	i	3
COc1cccc(N(CC(=O)N2CCN(C)CC2)S(=O)(=O)c2ccc(C)cc2)c1	1	8	9%	1.1	i	7
Cc1cc(C)c2c(N)c(C(=O)N3CCN(c4ncccn4)CC3)sc2n1	1	10	9%	2.2*	i	13
Cc1cc(N)n2ncc(-c3cccc(Br)c3)c2n1	1.1	11	11%	2.2*	nt	10
COC(=O)C1=CN(CC2CCCO2)C=C(C(=O)OC)C1c1cc(OC)c(OC)c(OC)c1 (centres undefined)	1.1	18	10%	2.1*	nt	1
COCCCNC(=O)c1cc2c(=O)n3cccc(C)c3nc2n(C(C)C)c1=N	1	18	13%	5.1*	nt	8
Cc1cc(NC(=O)c2cc3nc(C4CC4)cc(C(F)(F)F)n3n2)no1	1.1	2	1%	1.3	i	2
CCOC(=O)C1(CCSC)NC(c2ccco2)C2C(=O)N(C)C(=O)C21 (centres undefined)	1	14	6%	1	i	3
COc1cc(C(=O)Nc2ccc3c(c2)OCO3)ccc1-n1cnnn1	1	12	19%	1.2	+	14
